Assay results reported in PubChem BioAssay (NCI).
This is part of a sample that, as a whole, favours compounds with a hit. Of some 83,000 tested, about 20% had one in any assay.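 The test compound was applied at a single concentration to cells in 96-well plates for 48 hours, and percent growth was recorded.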 Unmarked numbers belong to inactive results. Calls of active or inactive are those of the source. How the source made its calls: active means growth percent below 10; inactive means the rest.

Assays:
Assay in all cases: NCI-60 one-dose screen, 48 h (100 = growth as untreated, 0 = no growth, -100 = all killed)
Details in all cases: 10 µM unless noted
HCT-15 colon = test system: HCT-15 colon
HT29 colon = test system: HT29 colon
SNB-19 CNS = test system: SNB-19 CNS
U251 CNS = test system: U251 CNS
PC-3 prostate = test system: PC-3 prostate
SK-MEL-5 melanoma = test system: SK-MEL-5 melanoma
UACC-62 melanoma = test system: UACC-62 melanoma
LOX IMVI melanoma = test system: LOX IMVI melanoma
SK-MEL-28 melanoma = test system: SK-MEL-28 melanoma
SK-MEL-2 melanoma = test system: SK-MEL-2 melanoma
EKVX NSCLC = test system: EKVX NSCLC
SN12C renal = test system: SN12C renal
UO-31 renal = test system: UO-31 renal
TK-10 renal = test system: TK-10 renal
ACHN renal = test system: ACHN renal
CAKI-1 renal = test system: CAKI-1 renal
A498 renal = test system: A498 renal
CCRF-CEM leukemia = test system: CCRF-CEM leukemia
MOLT-4 leukemia = test system: MOLT-4 leukemia

Row | SMILES | growth (HCT-15 colon) | growth (HT29 colon) | growth (SNB-19 CNS) | growth (U251 CNS) | growth (PC-3 prostate) | growth (SK-MEL-5 melanoma) | growth (UACC-62 melanoma) | growth (LOX IMVI melanoma) | growth (SK-MEL-28 melanoma) | growth (SK-MEL-2 melanoma) | growth (EKVX NSCLC) | growth (SN12C renal) | growth (UO-31 renal) | growth (TK-10 renal) | growth (ACHN renal) | growth (CAKI-1 renal) | growth (A498 renal) | growth (CCRF-CEM leukemia) | growth (MOLT-4 leukemia)
1 | CN(CCCCN(C[C@H]1Cc2ncccc2CN1)[C@H]1CCCc2cccnc21)C1CCC(F)(F)CC1 | 70.4% | 82.3% | 90.5% | 81.6% | 83.8% | 104% | 98.2% | 93.3% | 106% | 94.6% | 87.4% | 86.1% | 67.6% | 82.4% | 102% | 73.9% | 99.4% | 88.3% | 91.4%
2 | NC(=O)c1c(NC(=S)Nc2ccc(OC(F)(F)F)cc2)sc2c1CCC1(C2)OCCO1 | 97.5% | 95.6% | 97.5% | 97.2% | 92.6% | 98.2% | 77.1% | 98% | 104% | 93.9% | 93.1% | 95.4% | 88% | 106% | 99.9% | 93.6% | 90.4% | 93.8% | 87.3%
3 | Cc1ccc(C(=O)NCCCNc2nccc(-n3ccc4cccnc43)n2)cc1 | 102% | 106% | 90.6% | 93.2% | 97.8% | 99.5% | 102% | 97% | 106% | 105% | 86.1% | 95.1% | 85.9% | 67.7% | 83.2% | 96.6% | 81.7% | 107% | 94.1%
4 | COc1ccc(/C=C2/C(=O)NC(SCC(=O)N3CCN(c4cc5c(cc4F)c(=O)c(C(=O)O)cn5C4CC4)CC3)=NC2N)cc1OC (configuration not stated) | 98.9% | 112% | 102% | 102% | 99.2% | 104% | 102% | 103% | 105% | 111% | 87.6% | 104% | 86.9% | 112% | 104% | 94.5% | 107% | 99.4% | 109%
5 | S=c1[nH]nc(-c2cc3ccc2CCc2ccc(cc2)CC3)n1-c1ccccc1 | 89.7% | 90.8% | 93.3% | 94.5% | 83.9% | 96.5% | 76.2% | 98% | 98.8% | 105% | 93.4% | 91.4% | 92.9% | -61.5% (active) | 100% | 87.2% | 90.2% | 95.8% | 92.7%
6 | Nc1cccc(-c2nc3sccn3c2-c2ccnc(NCCNS(=O)(=O)c3ccc(C(F)(F)F)cc3)n2)c1 | 47.3% | 45.7% | 75.4% | 52.4% | 51.6% | 32.9% | 61.6% | 38.8% | 82.2% | 80.5% | 67.2% | 63% | 15.8% | 86.1% | 33.9% | 39.1% | 34.1% | 41.8% | 45.6%
7 | OC(c1cc2cc(Br)ccc2c2cc(Br)ccc12)C1CCCCN1 (configuration not stated) | -71.6% (active) | -82.5% (active) | -70.9% (active) | -94.5% (active) | -88.5% (active) | -1.27% (active) | -79.4% (active) | -62% (active) | -93.2% (active) | -73.5% (active) | -70.7% (active) | -73.8% (active) | -80.6% (active) | -90.5% (active) | -73.4% (active) | -81% (active) | 24% | -57.4% (active) | -71.9% (active)
8 | NC1=C(/C(N)=N/O)C(c2ccccc2)c2ccc3ccccc3c2O1 (configuration not stated) | 5.04% (active) | 6.2% (active) | 24.8% | 19.6% | 20.4% | -44.5% (active) | 19.8% | 22.7% | 49.8% | 44.7% | 29.1% | 24.2% | 38.6% | 74.4% | 28.2% | 26% | -8.95% (active) | 14.4% | 27.2%
9 | Cc1ccc2[nH]c(=O)c3c(c2c1)Oc1ncn2nc(-c4ccco4)nc2c1C3c1ccc(Cl)cc1 (configuration not stated) | 91.6% | 101% | 88.2% | 97.7% | 93.7% | 99% | 101% | 90.4% | 103% | 95.6% | 90.9% | 96.2% | 84.9% | 107% | 94.6% | 91.9% | 96.8% | 97.4% | 103%
10 | Cc1nc2c3c(ncn2n1)Oc1c(c(=O)[nH]c2ccccc12)C3c1ccc(Cl)cc1 (configuration not stated) | 99.6% | 102% | 92% | 94.1% | 83.4% | 94.8% | 90.6% | 91.1% | 110% | 101% | 86.6% | 97% | 64.5% | 105% | 96.1% | 83.8% | 95.4% | 96.5% | 101%
11 | CC(C)(C)n1cc(-c2ccnc(NCCCNS(=O)(=O)c3ccc(C(F)(F)F)cc3)c2)c(-c2cccc(O)c2)n1 | -55.6% (active) | 2.27% (active) | 6.04% (active) | 12.9% | 13.2% | 16.7% | 48.7% | -81.8% (active) | -48.3% (active) | 0.948% (active) | 36.3% | 40.3% | 40.7% | 92.2% | 25.3% | 37.8% | 60.1% | 21.4% | 2.23% (active)
12 | O=C(NCCNc1nccc(-n2ccc3cccnc32)n1)c1ccc(C(F)(F)F)cc1 | 104% | 113% | 104% | 99.8% | 102% | 101% | 94.6% | 99.4% | 105% | 108% | 94.2% | 98.7% | 84% | 134% | 97.6% | 87.6% | 108% | 101% | 104%
13 | Cc1ccc(N2CCN(C(C)C(N)=O)CC2)cc1 (configuration not stated) | 115% | 118% | 101% | 107% | 105% | 110% | 91.4% | 107% | 119% | 134% | 118% | 92.8% | 82.2% | 114% | 106% | 107% | 115% | 98.2% | 117%
14 | C1=Cc2ccccc2N(c2nnc(-c3ccccc3)o2)c2ccccc21 | 45.8% | 102% | 96.7% | 66.8% | 60.6% | 72% | 86.4% | 79.9% | 98.2% | 108% | 94.3% | 96.2% | 83.9% | 114% | 95.1% | 83.3% | 80% | 73.9% | 83.5%
15 | COc1ccc(NC(=O)c2c(Nc3ccc(OC)cc3OC)n[nH]c2N)c(OC)c1 | 104% | 102% | 90.3% | 96.4% | 90.6% | 79.9% | 68% | 101% | 96.6% | 102% | 89.1% | 90% | 69.7% | 117% | 95% | 94.9% | 114% | 110% | 78.8%
16 | Nc1nc(Nc2cc(Cl)cc(Cl)c2)nn1S(=O)(=O)c1ccc2ccccc2c1 | 59.2% | 39.8% | 78% | 37.5% | 48.9% | 86.5% | 67% | 60.1% | 84.8% | 79.2% | 53.6% | 43.3% | 14.7% | 63.5% | 29.2% | 64.1% | 15.4% | 57.9% | 37.6%
17 | COc1cccc(-c2nc3sccn3c2-c2ccnc(NCCCNS(=O)(=O)c3ccc(C(F)(F)F)cc3)c2)c1 | 38.7% | 47.2% | 69.4% | 55.1% | 29.1% | 5.99% (active) | 43% | 55.3% | 72.4% | 65.7% | 46% | 47.9% | 29.7% | 85.5% | 56% | 40.3% | 43% | 40.4% | 26.4%
18 | CCOC(=O)c1c(/N=C2\SC(=O)/C(=C\C(=O)OC)N2NC)sc2c1CCN(C(=O)OCC)C2 | 95.9% | 99% | 99.2% | 101% | 94.8% | 99.5% | 97.7% | 94.2% | 101% | 92.5% | 89.1% | 98.9% | 87% | 121% | 102% | 103% | 110% | 101% | 106%
19 | Clc1cccc(-c2cc(-c3ccc4c(c3)OCCO4)[nH]n2)c1 | 18.7% [25 µM] | 7.83% [25 µM] (active) | 45.7% [25 µM] | 27.4% [25 µM] | 37.1% [25 µM] | 5.53% [25 µM] (active) | 45.4% [25 µM] | 30.2% [25 µM] | 56% [25 µM] | 17.9% [25 µM] | 24.3% [25 µM] | 36.3% [25 µM] | 44.2% [25 µM] | 61% [25 µM] | 44.7% [25 µM] | 29% [25 µM] | 6.47% [25 µM] (active) | 17.9% [25 µM] | 25.8% [25 µM]
20 | CCCCN(CCCC)C(=O)CC | 101% | 110% | 114% | 120% | 98.2% | 103% | 106% | 104% | 114% | 112% | 105% | 109% | 99.5% | 114% | 112% | 109% | 97.7% | 96.8% | 97.8%
21 | O=C(NS(=O)(=O)c1ccc2ccccc2c1)n1cc(-c2ccncc2)c(-c2ccc(Cl)c(O)c2)n1 | 82.1% | 70.3% | 109% | 84.5% | 74.2% | 77.5% | 15.5% | 49.9% | 54.6% | -2.83% (active) | 65.5% | 68.8% | 56.4% | 116% | 49.6% | 96.2% | 87.7% | 74.1% | 78.9%
22 | Cc1c(C(=O)/C=C/c2csc3ccccc23)[n+](=O)c2ccccc2n1[O-] | 48.7% | 28.3% | 73.7% | 40.2% | 47.1% | 79.5% | 70.5% | 34.1% | 105% | 95.3% | 67.8% | 78.7% | 36.8% | 76.5% | 85% | 17% | 118% | 51.9% | 81.8%
23 | COc1ccc2[nH]c(=O)c(/C=N/Nc3nc(-c4ccccc4)cs3)c(O)c2c1 | 20.5% | 70.2% | 75.4% | 44.3% | 58.9% | 65.2% | 62.7% | 60% | 76% | 83.1% | 53.8% | 73.8% | 42.5% | 90.2% | 48.6% | 43.7% | 94.9% | 26.5% | 35.2%
